According to PubChem BioAssay (NCI):
About 83,000 compounds went through this panel and 20% of them were active in at least one assay; those are over-represented in the sample as a whole.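 Single-dose data. Exposure time 48 hours. Values below 10 considered active.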 Unmarked numbers belong to inactive results. Calls of active or inactive are those of the source.

System: SR leukemia
Test: NCI-60 one-dose screen, 48 h (100 = growth as untreated, 0 = no growth, -100 = all killed)
Conditions: 10 µM unless noted

Which growth does the source give for `O=c1nc2sc3nc4ccccc4cc3cc-2s1` here?
Its growth is 134%.

For `O=c1c(-c2nc3ccccc3[nH]2)cc2ccccc2n1Cc1cn(Cc2ccc(N3CCOCC3)cc2)nn1`, which growth is on record?
The growth was 71.7%.

For `COC(=O)/C(CCC=C(C)C)=C1\[C@@H](OC(C)=O)C[C@@]2(C)[C@H]1CC(=O)[C@H]1[C@@]3(C)CC[C@H](NCc4ccccc4)[C@@H](C)[C@@H]3CC[C@@]12C`, which growth is on record?
The growth was 1.93% (active).

For `S=C1CCCC(=S)N1`, which growth is on record?
Its growth is 114%.

With `CCCCC1COc2cccc3c2N1C=C/C3=C\C(=O)N(C)c1ccccc1` (centres undefined) as the compound, how does the growth read?
Its growth is 66.6%.

How did the growth turn out when `O=C(Nc1ccc(N2CCNCC2)cc1)c1[nH]ncc1Nc1cc(Oc2ccccc2)ncn1` was run?
The growth was 1.43% (active).

With `COc1cc(C2CC(c3ccc(Nc4nc(NCCO)nc(N5CCOCC5)n4)cc3)=NN2c2cc(Cl)cc(Cl)c2)cc(OC)c1OC` (centres undefined) as the compound, how does the growth read?
Its growth is 23.2%.

How did the growth turn out when `Cc1ccc2sc3c(NCCCNCCO)nc4ccccc4c3c(=O)c2c1` was run?
Its growth is 2.94% (active).

With `Nc1nc(N)c2c(n1)NC1(C=C(O)c3ccccc31)C1=C(N2)c2ccccc2C1=O` (centres undefined) as the compound, how does the growth read?
Its growth is 134%.

Which growth does the source give for `O=C(c1nc2ccccc2[nH]1)C1[C@@H](c2cccc(O)c2)C2CC3CCCCC3N2[C@@]12C(=O)Nc1cc(Cl)ccc12` (some centres undefined) here?
The growth was 3.72% (active).

Which growth does the source give for `Clc1ccc(COc2ccc(Nc3ncnc4onc(-c5ccccc5)c34)cc2)cc1` here?
The growth was 43.8%.

Which growth does the source give for `CC1(O)COCCCCOc2c(CN)cccc2NC(=O)c2nc(cnc2N)-c2ccc(cc2)S(=O)(=O)C(C)(C)C1` (centres undefined) here?
The growth was 8.92% (active).

Which growth does the source give for `O=c1c2cc(F)ccc2sc2c(NCCN3CCCC3)nc3ccccc3c12` here?
The growth was 16.7%.

Which growth does the source give for `COc1ccc(-c2nocc2-c2cccs2)cc1` here?
Its growth is 128%.

How did the growth turn out when `Cn1c2c(c(=O)[nH]c1=O)NC1=C(C(=O)c3ccccc31)C1(C=C(O)c3ccccc31)N2` (centres undefined) was run?
Its growth is 47.6%.

With `Cc1c(-c2noc(-c3ccc([N+](=O)[O-])cc3)n2)no[n+]1[O-]` as the compound, how does the growth read?
Its growth is 103%.

Which growth does the source give for `O=C(Nc1ccc(N2CCNCC2)cc1)c1[nH]ncc1Nc1ncnc2sc3c(c12)CCC3` here?
The growth was -8.96% (active).

How did the growth turn out when `COC(=O)/C(CCC=C(C)C)=C1\[C@@H](OC(C)=O)C[C@@]2(C)[C@H]1CC(=O)N[C@H]1[C@@]3(C)CCNC(=O)[C@@H](C)[C@@H]3CC[C@@]12C` was run?
Its growth is 103%.

Which growth does the source give for `O=C(Nc1ncc(Cc2cccc(C(F)(F)F)c2)s1)C1COc2ccccc2O1` (centres undefined) here?
Its growth is 106%.

With `CCN1C(=O)N(CC)C2Nn3c(s/c(=C\c4ccccc4F)c3=O)=NC21` (centres undefined) as the compound, how does the growth read?
Its growth is 24.5%.

How did the growth turn out when `O=C1/C(=C/c2cccc(O)c2)COc2ccc(O)cc21` was run?
The growth was 10.5%.

With `O=C(NCc1ccco1)C1CN(c2ccc(Cl)cc2)N(c2ccc(Cl)cc2)C1=O` (centres undefined) as the compound, how does the growth read?
Its growth is 36.7%.

Which growth does the source give for `CC(=O)c1ccc(NC(=O)Nc2ccc(S(=O)(=O)Nc3ccc(Cl)nn3)cc2)cc1` here?
Its growth is 117%.

`O=C(/C=C/c1ccc(Cl)cc1)c1ccc(Nc2nc(NCCO)nc(N3CCOCC3)n2)cc1` was tested. Which growth did it give?
Its growth is 19.8%.

For `CN(O)c1nc(N(C)O)nc(N2CCOCC2)n1`, which growth is on record?
The growth was 55.6%.

With `C1CCN(c2nc(N3CCCCC3)nc(N3CCOCC3)n2)CC1` as the compound, how does the growth read?
The growth was 89.4%.

Which growth does the source give for `Cn1nc(C(F)(F)F)c(-c2ccc(Cl)c(C(F)(F)F)c2)c1-c1ccc(OCc2ccc(Cl)cc2)cc1O` here?
The growth was 25.1%.

For `CC/C=C\C[C@H](O)C/C=C1/C(=O)C=C[C@@H]1C/C=C\CCCC(=O)OCCS(=O)(=O)c1ccccc1`, which growth is on record?
Its growth is 8.55% (active).

For `O=C(/C=C/c1ccc(F)cc1)c1ccc(Nc2nc(NCCO)nc(Nc3ccc(Cl)cc3)n2)cc1`, which growth is on record?
The growth was 25.8%.

With `COc1cc(C2C3=C(COC3=O)N(CCO)c3cc4c(cc32)OCCO4)cc(OC)c1O` (centres undefined) as the compound, how does the growth read?
Its growth is 23%.

How did the growth turn out when `COc1cc2nc(NC3CCCC3)nc(NC3CCN(C(C)C)CC3)c2cc1OC` was run?
The growth was -1.77% (active).

With `CCCCC1CCc2cccc3c(SCC(=O)N(C)c4ccc(Cl)cc4)cc[n+]1c23` (centres undefined) as the compound, how does the growth read?
The growth was 101%.

With `CC(=O)c1ccc(Nc2nc(NCCO)nc(Nc3ccc(Cl)cc3)n2)cc1` as the compound, how does the growth read?
The growth was 64.7%.

With `NC1C(N)C(N)C1N` (centres undefined) as the compound, how does the growth read?
The growth was 86.8%.

Which growth does the source give for `Cc1ccc2cccc(Oc3ccc(Nc4ncnc5onc(-c6ccccc6)c45)cc3)c2n1` here?
The growth was 67%.

For `COc1cc(C=C2C(=O)N(C)C(=O)N(C)C2=O)cc(CN2CCCCC2)c1O`, which growth is on record?
Its growth is 94.4%.

For `COc1cc2nc(-c3cnc(N(C)C)nc3)nc(NC3CCN(Cc4ccccc4)CC3)c2cc1OC`, which growth is on record?
The growth was 4.28% (active).

How did the growth turn out when `COc1ccc(CCN2C(=O)CCSC2=S)cc1OC` was run?
Its growth is 33.2%.

How did the growth turn out when `NCCCNc1nc2ccccc2c2c(=O)c3cc(F)ccc3sc12` was run?
The growth was 9.08% (active).
